Assay [1] concerns the target Luciferin 4-monooxygenase (Photinus pyralis) (UniProt P08659). Nature of the assay: qHTS assay to identify small molecule inhibitors of firefly luciferase (AID 1224835). Note: series mostly up to about 120 µM; nearly all actives have a fitted effect of over 25% in size. The essentials: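 Biochemical qHTS: compounds run as interplate titrations against purified firefly enzyme, with D-luciferin and ATP each at its KM concentration. Light output recorded by CCD imaging.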
On the technique in general: In qHTS, concentration-response curves come from the screen itself.

A short description of assay [2]: qHTS assay to identify small molecule agonists of the constitutive androstane receptor (CAR) signaling pathway - cell viability counter screen (AID 1224836). Note: series mostly up to about 92 µM; nearly all actives have a fitted effect of over 45% in size. The essentials: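 HepG2 cells stably carrying hCAR and a CYP2B6-2.2kb reporter were plated 4 h, then given compounds at 15 concentrations plus PK11195 (final 0.75 uM). After 23 h at 37 C, viability was read by CellTiter-Fluor fluorescence.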

Assay [3] is described as follows: qHTS assay to identify small molecule antagonists of the constitutive androstane receptor (CAR) signaling pathway - cell viability counter screen (AID 1224837). Note: series mostly up to about 92 µM; nearly all actives have a fitted effect of over 45% in size. In outline: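 Counter screen run in HepG2-CYP2B6-hCAR cells: 4 hr settle, compound titration (15 concentrations) with 50 nM CITCO, 23 hr at 37 C/5% CO2, CellTiter-Fluor fluorescence.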
The target of assay [4] is Nuclear receptor subfamily 1 group I member 3 (Homo sapiens) (UniProt Q14994). In words: qHTS assay to identify small molecule antagonists of the constitutive androstane receptor (CAR) signaling pathway (AID 1224838). Note: nearly all actives have a fitted effect of over 40% in size. Note: potency is the fitted concentration of half-maximal effect. The essentials: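 Cell line: HepG2 double-stable for hCAR and CYP2B6-2.2kb reporter. Agonist: CITCO, 50 nM final. Compounds: 15 concentrations, 24 h, 37 C. Detection: ONE-Glo luminescence.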
Nuclear receptor subfamily 1 group I member 3 (Homo sapiens), sequence (Q14994 whole entry, looked up): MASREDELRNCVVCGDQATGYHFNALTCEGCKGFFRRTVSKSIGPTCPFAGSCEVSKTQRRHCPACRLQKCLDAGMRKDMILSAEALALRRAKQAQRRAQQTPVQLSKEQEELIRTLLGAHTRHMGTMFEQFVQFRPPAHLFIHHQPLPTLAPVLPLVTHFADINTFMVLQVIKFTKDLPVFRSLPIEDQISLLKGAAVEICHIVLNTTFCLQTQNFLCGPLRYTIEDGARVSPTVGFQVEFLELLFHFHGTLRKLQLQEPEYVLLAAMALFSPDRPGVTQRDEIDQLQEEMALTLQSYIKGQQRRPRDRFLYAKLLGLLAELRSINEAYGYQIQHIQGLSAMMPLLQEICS

Assay [5] shares this target. Nature of the assay: qHTS assay to identify small molecule agonists of the constitutive androstane receptor (CAR) signaling pathway (AID 1224839). For activation: series mostly up to about 92 µM. Note: nearly all actives have a fitted effect of over 15% in size. Note: potency is the fitted concentration of half-maximal effect. The essentials:
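HepG2 cells stably expressing hCAR and a CYP2B6-2.2kb luciferase reporter were treated with compounds at 15 concentrations plus 0.75 uM PK11195 (final) for 24 h at 37 C; luminescence was read after ONE-Glo addition.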

A short description of assay [6]: qHTS assay to identify small molecule antagonists of the estrogen related receptor signaling pathway with the pleiotropic PPARgamma coactivator (PGC) from Tox21 10K library - cell viability counter screen (AID 1224840; active = well fitted cell-killing curve with a large enough effect in the repeat runs, not every such curve was filed as active; note: nearly all actives have a fitted effect of over 40% in size; note: potency is the fitted concentration of half-maximal effect). The essentials:
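Following seeding of 2,000 PGC/ERR cells/well and 6 hours' incubation, test compounds were delivered in DMSO. The plates then sat 17.5 hours at 37 C before a fluorogenic live-cell protease reagent (CellTiter-Fluor) was read after 30 min.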

For assay [7], the target named is Thyrotropin receptor (Homo sapiens) (UniProt P16473). Nature of the assay: qHTS assay to identify small molecule agonists of the thyroid stimulating hormone receptor (TSHR) signaling pathway (AID 1224843; calls by dose curve; note: nearly all actives have a fitted effect of over 45% in size). In outline: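 Steps: seed 800 TSHR-HEK293 cells per well; add test compound and hold 30 min at ambient temperature; dispense cAMP-d2 then anti-cAMP cryptate; incubate 1 h at ambient; measure fluorescence intensity.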
Thyrotropin receptor (Homo sapiens), sequence (P16473 whole entry, looked up): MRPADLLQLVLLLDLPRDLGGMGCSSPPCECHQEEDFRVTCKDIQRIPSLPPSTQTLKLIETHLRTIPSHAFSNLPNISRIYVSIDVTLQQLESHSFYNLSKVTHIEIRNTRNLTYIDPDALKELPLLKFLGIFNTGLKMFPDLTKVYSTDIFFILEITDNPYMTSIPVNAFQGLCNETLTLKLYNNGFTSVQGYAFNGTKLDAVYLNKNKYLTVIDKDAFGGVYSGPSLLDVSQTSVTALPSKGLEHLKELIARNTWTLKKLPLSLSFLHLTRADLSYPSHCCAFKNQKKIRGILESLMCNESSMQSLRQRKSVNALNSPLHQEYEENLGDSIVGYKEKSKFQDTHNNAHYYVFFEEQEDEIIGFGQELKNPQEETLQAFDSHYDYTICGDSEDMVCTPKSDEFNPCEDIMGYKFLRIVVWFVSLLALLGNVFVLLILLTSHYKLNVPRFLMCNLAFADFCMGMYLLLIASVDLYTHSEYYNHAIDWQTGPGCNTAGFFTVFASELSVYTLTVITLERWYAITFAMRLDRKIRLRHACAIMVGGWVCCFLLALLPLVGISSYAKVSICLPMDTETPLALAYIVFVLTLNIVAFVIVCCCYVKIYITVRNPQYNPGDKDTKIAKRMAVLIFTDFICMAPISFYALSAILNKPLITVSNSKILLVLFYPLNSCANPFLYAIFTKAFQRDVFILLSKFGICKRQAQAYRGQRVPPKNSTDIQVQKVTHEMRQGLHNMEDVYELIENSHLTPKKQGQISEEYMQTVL

The nature of assay [8]: qHTS assay to identify small molecule antagonists of the estrogen related receptor signaling pathway with the pleiotropic PPARgamma coactivator (PGC) from Tox21 10K library (AID 1224841; call rule not given here; note: actives are mostly falling curves and most rising ones were filed inactive; nearly all actives have a fitted effect of over 50% in size; note: potency is the fitted concentration of half-maximal effect; for activity, negative = inhibition: series mostly up to about 92 µM). The essentials:
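qHTS antagonist format: PGC/ERR cells, 2k/well, compound in DMSO by pin transfer after 6 h attachment, 18 h treatment at 37 C, One-Glo luminescence read at 30 min.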

The nature of assay [9]: qHTS assay to identify small molecule agonists of the estrogen related receptor signaling pathway with the pleiotropic PPARgamma coactivator (PGC) from Tox21 10K library (AID 1224842). Note: nearly all actives have a fitted effect of over 15% in size. In outline:
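PGC/ERR reporter cell line, 2,000 cells per well, incubated 6 h at 37 C before 23 nL compound in DMSO was added. After 18 h at 37 C, One-Glo luminescence read following 30 min at room temperature.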

Records with an inconclusive call do not appear. A number with no mark means an inactive call. The source made the active and inactive calls. Unless noted, calls come from the whole dose curve; as a rule, active = well fitted curve in the direction sought with a large enough effect in the repeat runs; inconclusive = weak or mixed curves; inactive = no such curve, though single readings can be large; an effect the other way counts as inactive or inconclusive.
% is set by controls: 0 for no effect and ±100 for the full control effect.

Luciferin 4-monooxygenase (Photinus pyralis), sequence (P08659 whole entry, looked up): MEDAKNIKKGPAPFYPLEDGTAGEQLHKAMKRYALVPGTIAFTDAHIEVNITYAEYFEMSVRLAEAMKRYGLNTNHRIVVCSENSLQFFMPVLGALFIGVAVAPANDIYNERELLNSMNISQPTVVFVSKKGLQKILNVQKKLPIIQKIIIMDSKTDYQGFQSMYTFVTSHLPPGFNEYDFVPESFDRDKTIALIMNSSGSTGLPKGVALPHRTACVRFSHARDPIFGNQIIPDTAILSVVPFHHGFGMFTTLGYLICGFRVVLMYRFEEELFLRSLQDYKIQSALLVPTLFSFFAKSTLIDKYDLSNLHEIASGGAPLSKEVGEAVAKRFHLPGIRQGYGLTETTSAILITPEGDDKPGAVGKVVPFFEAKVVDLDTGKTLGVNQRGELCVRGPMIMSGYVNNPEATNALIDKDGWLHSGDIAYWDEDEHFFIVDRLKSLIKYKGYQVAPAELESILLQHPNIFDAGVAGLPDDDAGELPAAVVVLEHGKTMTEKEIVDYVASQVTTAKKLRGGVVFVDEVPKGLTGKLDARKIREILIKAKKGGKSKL

For `Cc1cccc(C)c1NC(=O)CN(CC(=O)O)CC(=O)O`, the Potency result in assay [1], in [2], in [3], in assay [4], in assay [5] and in assay [6] was “inactive” each time. Further, the Potency result in [7] is “inactive”.
In the case of `CCn1cc(C(=O)O)c(=O)c2cnc(N3CCNCC3)nc21`, the Potency entry in assay [1], in assay [2], in assay [3], in assay [4], in assay [5] and in [6] was “inactive” throughout. Besides, the Potency entry in assay [8] and in assay [9] was “inactive” throughout.
As to `CCNc1cc(O)ccc1C`, the Potency entry in assay [1], in [2], in [3], in [4], in assay [6] and in assay [8] was “inactive” each time.
For the compound `O=C(O)C1(C(=O)O)CCC1.[NH2-].[NH2-].[Pt+2]`, the Potency result in assay [1], in assay [2], in assay [3], in assay [4], in assay [6] and in [7] was “inactive” in each case.
Turning to `O=C1[C@H]2CCCC[C@H]2C(=O)N1CCCCN1CCN(c2nsc3ccccc23)CC1`, the Potency entry in assay [1], in assay [2], in [3], in assay [4], in [5] and in [9] was “inactive” each time. Also, in assay [7], the Potency result was “inactive”.
Consider `CNCCCCOc1ccccc1Cc1ccccc1`, for which the Potency entry in assay [1], in assay [5] and in assay [7] was “inactive” each time. Moreover, the Potency in assay [6] is 29.8 µM (active).
`CCCCCCCC#N`: the Potency result in [1], in assay [2], in [3], in [6], in assay [9] and in assay [7] was “inactive” in each case.
`CCCOC(C(=O)OC1CCN(C)CC1)(c1ccccc1)c1ccccc1`: the Potency result in [1], in assay [5], in [9] and in [7] was “inactive” throughout.
Consider `O=C(Cl)c1cc(C(=O)Cl)cc(C(=O)Cl)c1`, for which the Potency entry in assay [2], in [3], in assay [6] and in assay [7] was “inactive” throughout.
With `Cc1nn(C)c(Oc2ccccc2)c1/C=N/OCc1ccc(C(=O)OC(C)(C)C)cc1`, the Potency result in assay [1], in [6] and in assay [9] was “inactive” in each case.
As to `COC(=O)C1=C(C)NC(COC(N)=O)=C(C(=O)OC(C)C)C1c1cccc(Cl)c1Cl` (stereo not given), the Potency entry in assay [1], in assay [3], in assay [4], in [5], in assay [9] and in assay [7] was “inactive” each time.
For the compound `CC(CSC(=O)c1ccccc1)C(=O)N1C[C@@H](Sc2ccccc2)C[C@H]1C(=O)O` (stereo not given in full), the activity change, negative = inhibition in assay [1] is 0.3% [at 23.6 µM]. The viability change, negative = cytotoxic in assay [2] is 5.15% [at 19 µM]; in assay [6] it was 17.4% [at 19 µM]. For the same compound, the activity change, negative = cytotoxicity in assay [3] was 0% [at 19 µM]. For the same compound, in assay [8], the activity, negative = inhibition is 1.67% [at 19 µM]. Besides, the activation in assay [9] was 0.512% [at 19 µM]; in assay [7] it was -0.691% [at 19 µM].
As for `CCCNCC(O)COc1ccccc1C(=O)CCc1ccccc1` (stereo not given), the Potency result in assay [2], in assay [3], in [4], in assay [5], in assay [6] and in assay [7] was “inactive” each time.
With `CCCCC`, the Potency result in assay [1], in [2], in assay [3], in assay [6] and in [7] was “inactive” throughout.
`CCCCCCCCCCCCCCOS(=O)(=O)O`: the Potency result in [2], in assay [3], in assay [4], in assay [5] and in assay [6] was “inactive” throughout.
Consider `Clc1ccc(Cn2c(CN3CCCC3)nc3ccccc32)cc1`, for which the Potency entry in assay [1], in assay [2], in [6] and in assay [7] was “inactive” throughout. Also, the Potency in [4] and in assay [5] was 11.9 µM (active) throughout.
On to `CNCCCN1c2ccccc2CCc2ccccc21`, for which the Potency entry in assay [1], in assay [4], in assay [5], in assay [6] and in assay [7] was “inactive” each time.
Turning to `CC(C)OC(=O)C(C)N(C(=O)c1ccccc1)c1ccc(F)c(Cl)c1` (stereo not given), the Potency result in [1], in [3], in assay [4] and in assay [9] was “inactive” throughout. In addition, the Potency in [5] is 48.6 µM (active); in assay [8], 21.7 µM (active).
Consider `CCC(CC)Nc1ccc(C)c(C)c1`, for which the Potency entry in [1], in assay [3], in assay [4], in assay [5] and in assay [6] was “inactive” each time.
With `Nc1c(CC(=O)O)cccc1C(=O)c1ccc(Br)cc1`, the Potency result in [1], in [2], in assay [3], in assay [6] and in assay [7] was “inactive” in each case.
As to `CCCCCCCCCCCCCCCCOS(=O)(=O)O`, the Potency result in [1], in assay [3], in assay [4], in assay [5] and in [6] was “inactive” throughout.
With `OCCN1CCN(CCCN2c3ccccc3C=Cc3ccccc32)CC1`, the Potency entry in [1], in [4], in [5], in assay [6] and in assay [7] was “inactive” in each case.
Take `C[C@H](CCC(=O)O)[C@H]1CC[C@H]2[C@@H]3CC[C@@H]4C[C@H](O)CC[C@]4(C)[C@H]3C[C@H](O)[C@]12C`: the Potency result in assay [1], in assay [3] and in [4] was “inactive” each time.
`O=C1OC(CN2CCOCC2)CN1/N=C/c1ccc([N+](=O)[O-])o1` (stereo not given): the Potency result in assay [1], in assay [3] and in assay [6] was “inactive” each time.
Regarding `CCC(C)O` (stereo not given), the Potency entry in assay [2], in assay [3], in assay [4], in [5], in [6] and in [7] was “inactive” in each case.
For `O=C(CS)Nc1ccccc1`, the Potency result in assay [1], in [3], in assay [6] and in assay [7] was “inactive” in each case.
`OC(CN1CCC(Cc2ccc(F)cc2)CC1)c1ccc(Cl)cc1` (stereo not given): the Potency entry in assay [1] and in assay [5] was “inactive” throughout. Moreover, in assay [4], the Potency is 23.7 µM (active).
`Nc1ncn([C@H]2C[C@H](O)[C@@H](CO)O2)c(=O)n1`: the Potency result in [2], in assay [3], in assay [4], in [5] and in assay [6] was “inactive” each time.
`Cc1cc(N)c2cc(NC(=O)Nc3ccc4nc(C)cc(N)c4c3)ccc2n1`: the Potency result in assay [2], in assay [3], in assay [4], in [5] and in assay [6] was “inactive” throughout.
In the case of `CCCCc1nc2cccnc2n1Cc1ccc(-c2ccccc2-c2nnn[nH]2)cc1`, the Potency result in [4], in assay [5], in assay [6] and in assay [7] was “inactive” throughout.
In the case of `CN(C)C(=O)NC1(c2ccccc2)CCN(CC[C@@]2(c3ccc(F)c(F)c3)CN(C(=O)c3ccccc3)CCO2)CC1`, the Potency entry in [1], in [2], in assay [3], in assay [9] and in assay [7] was “inactive” each time.
Take `NC(N)=NCCC[C@H](N)C(=O)O`: the activity change, negative = inhibition in assay [1] was 0.418% [at 10.5 µM]. Moreover, the viability change, negative = cytotoxic in assay [2] is 0.813% [at 8.39 µM]; in [6], -6.77% [at 8.39 µM]. Besides, in assay [3], the activity change, negative = cytotoxicity is -4.98% [at 8.39 µM]. The activation in assay [7] is -0.151% [at 8.39 µM].
For `CC(C)CC(=O)C1C(=O)c2ccccc2C1=O`, the Potency result in [1], in assay [4], in assay [9] and in [7] was “inactive” each time. In addition, the Potency in [8] is 27.3 µM (active).
As to `COc1cc2nc(N(C)CCCNC(=O)C3CCCO3)nc(N)c2cc1OC` (stereo not given), the Potency result in [1], in assay [3], in assay [6], in assay [9] and in assay [7] was “inactive” each time. Moreover, in assay [8], the Potency is 15 µM (active).
For `CCCCCCc1ccc(-c2ccc(C#N)cc2)cc1`, the Potency entry in assay [2], in [3], in [4], in [6] and in [7] was “inactive” in each case.
